Assay [1] in a line: compounds binding Alexa647 anti-His antibody – biochemical, small-molecule microarray, 635 nm fluorescence, artefact control for SMM control protein annotation, primary screen (AID 1128).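 Note: score merges feature fluorescence with signal-to-noise for each printed compound spot.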 As to conditions: higher = more signal.
For assay [2], the system named is Human papillomavirus type 1a E7 protein (residues 1-88). Nature of the assay: HPV1a E7 small-molecule binders, primary screen, biochemical, small-molecule microarray, residues 1-88, 635 nm (AID 1129). To be noted: small-molecule microarray binding, fluorescence 635 nm; higher = more signal.
Assay [3] has as its target Focal adhesion kinase 1 (Homo sapiens) (UniProt Q05397). Kind of assay: PTK2 protein binding on printed compound slides – biochemical, small-molecule microarray, 635/667 nm fluorescence, BSA, DTT, primary screen (AID 1130).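 Note: composite of spot emission at 667 nm and signal to noise over triplicate slides.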 As to conditions: 635 nm fluorescence, higher = more signal.
For assay [4], the system named is Fibrinogen (Alexa647-labelled). Kind of assay: Alexa647-fibrinogen binding to printed small molecules – biochemical, small-molecule microarray, 635/667 nm fluorescence, artefact control for SMM control-protein annotation, profiling panel (AID 1131).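 Note: z-score merges 667 nm fluorescence with per-spot signal-to-noise over triplicate slides.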 As to conditions: fibrinogen-A647 binding fluorescence, higher = more signal.
The target in assay [5] is Follistatin (Homo sapiens) (UniProt P19883). Kind of assay: FST protein binding to printed compounds – biochemical, small-molecule microarray, 635/667 nm fluorescence, primary screen (AID 1132). As to conditions: 635 nm fluorescence, higher = more signal.
Assay [6] deals with Fibroblast growth factor 2 (Homo sapiens) (UniProt P09038). Kind of assay: basic fibroblast growth factor binding to printed compounds – biochemical, small-molecule microarray, 635/667 nm fluorescence, primary screen (AID 1133). As to conditions: FGF2, fluorescence 635/667, higher = more signal.
Assay [7] can be described thus: JC-1 mitochondrial potential readout, lung cancer cells – cell-based, A549, JC-1 fluorescence, basal, 24 h, 100 nL, profiling panel (AID 1138).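 Note: A549 lung adenocarcinoma cells under basal conditions with no added stimulus; test concentration not given here.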 To be noted: higher = more signal.
Another assay relates to Lefty1. Nature of the assay: Lefty1 protein binding to printed compounds – biochemical, small-molecule microarray, 635/667 nm fluorescence, primary screen (AID 1139). As to conditions: fluorescence 635/667, higher = more signal.
The subject of assay [8] is wheat germ agglutinin (Triticum aestivum), Alexa647-labelled. Nature of the assay: Alexa647-WGA lectin binding to printed small molecules – biochemical, small-molecule microarray, 635/667 nm fluorescence, artefact control for SMM control-protein annotation, profiling panel (AID 1140).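 Note: score merges 667 nm feature emission with signal to noise over triplicate slides.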 To be noted: WGA-A647 binding, 635 nm fluorescence, higher = more signal.
The target of assay [9] is Luciferin 4-monooxygenase (Photinus pyralis) (UniProt P08659). Kind of assay: inhibition of purified Photinus pyralis luciferase – biochemical, luminescence, purified enzyme, 2006 set, primary screen (AID 1141).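 Note: cell-free assay with purified firefly luciferase at 100 ng per well in PBS; test concentration not given here.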 To be noted: purified firefly luciferase, SteadyGlo luminescence, 30 min; higher = more signal, called active from +8 up or from −8 down.
The subject of assay [10] is Wnt5a (protein binding on small-molecule microarray). Nature of the assay: small molecules binding Wnt5a protein – biophysical, small-molecule microarray, 635/667 nm fluorescence, primary screen (AID 1142).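 Note: fluorescence read at 667 nm with signal to noise per printed feature.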 To be noted: 635 nm fluorescence, higher = more signal.
The nature of assay [11]: ATP-based viability of Huh7 replicon cells – cell-based, CellTiter-Glo luminescence, basal, 48 h, cytotoxicity control for HCV replication inhibitor project, primary screen (AID 1143).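 Note: Huh7 hepatoma cells carrying a hepatitis C replication reporter with no stimulus; test concentration not given here.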 As to conditions: higher = more signal, called active from +8 up or from −8 down. In general terms: Replicon systems follow genome replication, usually without infectious particles.
The nature of assay [12]: Pseudomonas biofilm growth suppression – PAO1 strain, BacTiter-Glo luminescence, LB-PBS, primary screen (AID 1144). As to conditions: P. aeruginosa PAO1 biofilm, 12 h, higher = more signal.
Assay [13] can be described thus: basal CRE-LacZ reporter activity in PC12 – cell-based, unstimulated, primary screen (AID 1145). To be noted: no forskolin, luminescence, 4.5 h, higher = more signal, called active from +8 up or from −8 down.
Assay [14] is described as follows: forskolin-driven CRE-LacZ activity in PC12 – cell-based, CRE-LacZ reporter, forskolin-stimulated, primary screen (AID 1146).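 Note: PC12 cells with 6xCRE LacZ reporter stimulated by forskolin 10 µM; beta-galactosidase reporter signal reflecting CREB driven transcription.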 As to conditions: luminescence, 4.5 h, higher = more signal, called active from +8 up or from −8 down.
The target of assay [15] is Streptavidin (Streptomyces avidinii) (UniProt P22629). Nature of the assay: compounds binding control protein streptavidin – biophysical, small-molecule microarray, 635/667 nm fluorescence, artefact control for SMM compound annotation, primary screen (AID 1147).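 Note: signal reflects streptavidin binding to arrayed compounds as a control protein.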 To be noted: higher = more signal.
The nature of assay [16]: probe aInhba binding on compound microarray – biochemical, small-molecule microarray, 635/667 nm fluorescence, primary screen (AID 1148).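 Note: score merges 667nm spot fluorescence with signal-to-noise for antibody binding to printed compounds.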 As to conditions: higher = more signal.
Assay [17] has as its target Torsin-1A (Homo sapiens) (UniProt O14656). Kind of assay: TOR1A wild-type binding on microarray – cell lysate, small-molecule microarray, lysate, 635/667 nm, primary screen (AID 1149). As to conditions: COS7 hTOR1A-WT lysate, 635 nm fluorescence, higher = more signal.
For assay [18] the target is unchanged. Kind of assay: torsin A mutant lysate binding on microarrays – cell lysate, small-molecule microarray, COS7 lysate, 635/667 nm fluorescence, primary screen (AID 1150).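 Note: score pools 667 nm emission and signal to noise measuring lysate protein binding.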 As to conditions: COS7 hTOR1A mutant lysate, 635 nm fluorescence, higher = more signal.
In assay [19] the test system is Sonic hedgehog protein (Shh). Nature of the assay: Sonic hedgehog microarray binding compounds – biochemical, small-molecule microarray, 635/667 nm fluorescence, primary screen (AID 1151).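 Note: Shh protein binding to compounds spotted on small-molecule microarray slides; score combines spot fluorescence intensity with signal-to-noise across triplicate slides.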 To be noted: 635 nm fluorescence, higher = more signal.

Structures are written as SMILES. Activity calls are given as the source filed them. Unless noted, the rule behind the calls is not given here.

The values below come from PubChem BioAssay.

Sequence of Luciferin 4-monooxygenase (Photinus pyralis) (P08659 whole entry, looked up): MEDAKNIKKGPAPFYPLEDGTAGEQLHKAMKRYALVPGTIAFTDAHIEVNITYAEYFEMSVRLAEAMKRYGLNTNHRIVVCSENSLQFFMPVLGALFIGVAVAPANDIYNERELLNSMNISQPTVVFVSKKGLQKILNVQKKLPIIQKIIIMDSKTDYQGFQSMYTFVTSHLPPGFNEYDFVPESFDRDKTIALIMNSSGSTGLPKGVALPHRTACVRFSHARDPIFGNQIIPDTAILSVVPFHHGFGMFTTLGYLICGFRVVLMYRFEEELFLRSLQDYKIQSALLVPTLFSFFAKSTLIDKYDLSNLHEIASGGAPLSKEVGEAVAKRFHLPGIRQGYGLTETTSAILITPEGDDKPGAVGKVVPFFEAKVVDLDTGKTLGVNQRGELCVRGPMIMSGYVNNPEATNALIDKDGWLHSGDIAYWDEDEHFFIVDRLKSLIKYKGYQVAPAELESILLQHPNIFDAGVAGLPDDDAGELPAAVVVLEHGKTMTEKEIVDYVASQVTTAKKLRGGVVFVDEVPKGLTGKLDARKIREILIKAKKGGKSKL
Sequence of Follistatin (Homo sapiens) (P19883 whole entry, looked up): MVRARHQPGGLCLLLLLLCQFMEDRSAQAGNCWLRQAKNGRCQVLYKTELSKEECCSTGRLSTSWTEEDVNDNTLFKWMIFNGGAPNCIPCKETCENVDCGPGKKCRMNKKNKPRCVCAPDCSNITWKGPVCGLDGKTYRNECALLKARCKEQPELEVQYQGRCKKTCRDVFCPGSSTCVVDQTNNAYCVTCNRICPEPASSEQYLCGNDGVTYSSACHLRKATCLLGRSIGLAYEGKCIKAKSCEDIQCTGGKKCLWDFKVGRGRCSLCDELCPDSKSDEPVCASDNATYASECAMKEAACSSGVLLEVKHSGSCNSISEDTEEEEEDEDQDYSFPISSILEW
Sequence of Fibroblast growth factor 2 (Homo sapiens) (P09038 whole entry, looked up): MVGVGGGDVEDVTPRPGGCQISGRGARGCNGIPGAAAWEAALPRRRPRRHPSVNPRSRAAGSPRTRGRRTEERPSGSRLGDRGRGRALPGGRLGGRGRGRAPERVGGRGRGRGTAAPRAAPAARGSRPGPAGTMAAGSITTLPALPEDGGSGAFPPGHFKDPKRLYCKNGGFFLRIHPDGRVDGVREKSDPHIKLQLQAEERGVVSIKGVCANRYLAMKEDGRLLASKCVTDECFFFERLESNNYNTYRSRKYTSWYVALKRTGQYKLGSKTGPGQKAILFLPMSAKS
Sequence of Focal adhesion kinase 1 (Homo sapiens) (Q05397 whole entry, looked up): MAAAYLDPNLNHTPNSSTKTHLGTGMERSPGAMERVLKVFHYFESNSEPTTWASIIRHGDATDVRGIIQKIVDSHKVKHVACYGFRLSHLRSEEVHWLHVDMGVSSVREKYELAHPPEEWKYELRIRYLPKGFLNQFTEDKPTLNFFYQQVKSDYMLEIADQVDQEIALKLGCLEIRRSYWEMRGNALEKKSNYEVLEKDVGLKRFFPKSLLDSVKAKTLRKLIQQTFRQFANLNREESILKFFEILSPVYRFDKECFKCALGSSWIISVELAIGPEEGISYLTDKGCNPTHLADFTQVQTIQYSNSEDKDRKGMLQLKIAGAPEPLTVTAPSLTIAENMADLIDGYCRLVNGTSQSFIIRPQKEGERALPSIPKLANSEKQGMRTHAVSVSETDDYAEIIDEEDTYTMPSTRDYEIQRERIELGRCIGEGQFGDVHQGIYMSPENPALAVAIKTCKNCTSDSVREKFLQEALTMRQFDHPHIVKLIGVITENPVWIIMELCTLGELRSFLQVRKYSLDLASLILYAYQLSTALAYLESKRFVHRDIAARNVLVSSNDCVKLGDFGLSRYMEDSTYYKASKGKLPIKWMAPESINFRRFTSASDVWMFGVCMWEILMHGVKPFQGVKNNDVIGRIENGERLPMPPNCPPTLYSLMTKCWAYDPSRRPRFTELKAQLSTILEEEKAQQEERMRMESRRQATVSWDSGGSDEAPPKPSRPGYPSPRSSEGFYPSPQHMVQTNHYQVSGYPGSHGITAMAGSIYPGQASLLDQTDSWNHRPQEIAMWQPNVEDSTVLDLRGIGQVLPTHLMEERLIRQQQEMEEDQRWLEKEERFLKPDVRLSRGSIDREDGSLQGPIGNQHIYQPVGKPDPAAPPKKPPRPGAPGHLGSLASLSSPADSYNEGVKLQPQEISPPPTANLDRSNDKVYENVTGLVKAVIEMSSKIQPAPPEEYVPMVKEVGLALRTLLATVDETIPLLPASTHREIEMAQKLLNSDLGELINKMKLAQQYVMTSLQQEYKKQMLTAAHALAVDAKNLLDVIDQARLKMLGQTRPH
Sequence of Torsin-1A (Homo sapiens) (O14656 whole entry, looked up): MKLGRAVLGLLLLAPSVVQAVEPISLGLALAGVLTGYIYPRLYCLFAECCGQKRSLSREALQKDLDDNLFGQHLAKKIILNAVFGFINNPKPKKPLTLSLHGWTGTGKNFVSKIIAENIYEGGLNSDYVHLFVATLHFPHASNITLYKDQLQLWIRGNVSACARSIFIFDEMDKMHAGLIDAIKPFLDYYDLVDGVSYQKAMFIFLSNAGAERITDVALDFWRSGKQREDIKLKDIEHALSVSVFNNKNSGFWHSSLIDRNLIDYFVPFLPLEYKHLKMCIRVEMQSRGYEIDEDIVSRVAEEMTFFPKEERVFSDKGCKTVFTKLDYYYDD
Sequence of Streptavidin (Streptomyces avidinii) (P22629 whole entry, looked up): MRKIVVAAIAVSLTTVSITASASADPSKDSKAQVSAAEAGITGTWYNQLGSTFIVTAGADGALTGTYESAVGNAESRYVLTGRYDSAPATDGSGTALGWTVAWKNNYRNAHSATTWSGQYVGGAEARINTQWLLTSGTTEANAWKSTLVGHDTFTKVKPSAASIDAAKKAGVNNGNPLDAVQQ

With `C=CCC(OC(C)=O)[C@@H]1[C@@H](N(Cc2cccc3ccccc23)C(=O)c2ccc(-c3ccccc3)cc2)c2cc(OCCCO)ccc2N1C(=O)Cc1ccc(OC)cc1` (stereo not given in full), the composite z-score in [1] was 0.364; in assay [2], -0.128; in assay [3], 0.179; in assay [4], 0.603; in assay [5] it was 0.652; in [6] it was -0.0199. For the same molecule, the composite z-score in the assay on Lefty1 was 0.246; in assay [8], 0.281; in [10], 0.36; in assay [15], 0.311; in assay [16], 0.0018; with Torsin-1A (Homo sapiens) [17], 0.0276. Further, the composite z-score with Torsin-1A (Homo sapiens) [18] was -0.265; in [19], 0.179. Also, the z-score in [7] is 1.06; in assay [9], 0.912 (inactive); in assay [11] it was -0.454 (inactive); in assay [12] it was -0.266 (inactive); in assay [13] it was -0.491 (inactive); in [14], 0.117 (inactive).
`CC(C)C[C@@H]1NC(=O)[C@@H]2C[C@H](C(=O)NCCCCCN)[C@H](c3cccc(OCCO)c3)N2C1=O`: the composite z-score in assay [1] stood at 1.19; in assay [2] it was 1.04; in assay [3], 1.13; in assay [4] it was 0.93; in [5], 0.555; in assay [6], 0.591. Further, the composite z-score was 0.288 in the assay on Lefty1; 1.13 in assay [8]; 0.794 in assay [10]; 1.05 in [15]; -0.0736 in assay [16]; 0.941 in the assay with Torsin-1A (Homo sapiens) [17]. Also, the results for the composite z-score (with Torsin-1A (Homo sapiens) [18]; in [19]) were 0.919 and 1.05, respectively. For the same molecule, the z-score was 1.18 in assay [7]; -1.21 (inactive) in assay [9]; -0.542 (inactive) in [11]; -1.64 (inactive) in assay [12]; 0.0043 (inactive) in [13]; 0.442 (inactive) in [14].
As for `CCCC[C@@H]1C[C@H]1[C@@H](NC(=O)c1ccco1)c1ccc(C(=O)OC)cc1`, the composite z-score is -0.499 in assay [1]; 0.149 in [2]; 0.214 in assay [3]; 0.0507 in assay [4]; -0.943 in [5]; -1.42 in assay [6]. Moreover, the composite z-score with Lefty1 is -0.431; in assay [8], 0.586; in assay [10] it was -0.195; in assay [15] it was 0.564; in assay [16], -0.154; in the assay with Torsin-1A (Homo sapiens) [17], -0.708. The figures for the composite z-score (in the assay with Torsin-1A (Homo sapiens) [18]; in assay [19]) were -0.319 and -1.47, respectively. The z-score was -0.814 in assay [7]; 1.94 (inactive) in assay [9]; -1.88 (inactive) in [11]; -0.333 (inactive) in assay [12]; 0.0075 (inactive) in [13]; 1.58 (inactive) in [14].
As for `CC(C)(C)OC(=O)CC[C@@]1(C(=O)NCC(O)CO)N=C(c2ccc(OCCCO)cc2)O[C@@H]1c1ccccc1N=[N+]=[N-]` (stereo not given in full), the composite z-score came out at 2.37 in assay [1]; 0.818 in [2]; 0.94 in assay [3]; 0.985 in assay [4]; 1.43 in assay [5]; 0.692 in [6]. For the same molecule, the composite z-score with Lefty1 is -0.0052; in assay [8], 0.96; in assay [10], 0.849; in assay [15], 1.85; in assay [16] it was 0.289; in the assay with Torsin-1A (Homo sapiens) [17], 1.45. In addition, the composite z-score in the assay with Torsin-1A (Homo sapiens) [18] is 1.76; in [19], 0.146. Moreover, the z-score in [7] was 1.18; in assay [9] it was -10.6 (active); in [11], -0.371 (inactive); in assay [12], -1.18 (inactive); in assay [13], -0.183 (inactive); in assay [14] it was -0.173 (inactive).
On to `CC(C)N1C(=O)c2ccccc2[C@](C)(C(=O)NCc2ccccc2)[C@@H]1c1ccc(CO)cc1`, for which the composite z-score in assay [1] was 3.09; in assay [2] it was 0.29; in [3], 0.239; in assay [4] it was -1.77; in assay [5], -0.24; in assay [6], -0.131. The composite z-score is -0.554 in the assay with Lefty1; -0.444 in [8]; -0.111 in [10]; -0.558 in assay [15]; -0.154 in [16]; 1.3 with Torsin-1A (Homo sapiens) [17]. Besides, the composite z-score with Torsin-1A (Homo sapiens) [18] was -0.119; in [19] it was -0.0391. The z-score in assay [7] was -0.39; in [9] it was -1.06 (inactive); in [11], -0.139 (inactive); in [12] it was 0.261 (inactive); in assay [13] it was 0.558 (inactive); in assay [14], -0.074 (inactive).
